Hit rate of the full screen: of about 150,000 compounds, about 540 (0.36%) showed an effect of 50% or more. This excerpt belongs to a sample that is enriched for strong results.

These results are taken from ChEMBL document CHEMBL4888484, “Replenishing the malaria drug discovery pipeline: Screening and hit evaluation of the MMV Hit Generation Library 1 (HGL1) against asexual blood stage Plasmodium falciparum ,using a nano luciferase reporter read-out” (2022).

For this test, the system named is Plasmodium falciparum. As to the kind of experiment: Primary screen in NF54 nanoGlo assay, in single point, at 2uM, 72h; a lower Z score goes with more inhibition. The test is classed as functional, Erythrocyte. The following applies: timepoint 72 hour.
As to `COc1nc(NCC[C@H]2CCCCN2C)ncc1F`, the “% Inhibition” value turned out to be 3% and the Z score is -0.58.
For the compound `CNc1nc(Nc2ccc3c(c2)OCCO3)nc2ccccc12`, the “% Inhibition” value was found to be 89% and the Z score is on record as -16.08.
The corresponding values for `Cc1nn(C(C)C)c(C)c1CN(C)C(=O)c1cc(C#N)c[nH]1` are 0% and -0.07.
For `OC1CCN(Cc2ccc(CNc3ccc(F)cn3)cc2)CC1` the same measures were -6% and 0.93.
The corresponding values for `O=C(Cc1ccc(N(Cc2ccc(F)cc2)C(=O)c2cccc(F)c2)cc1)NCc1ccccc1` are -2% and 0.3.
For the compound `O=C1O[C@H]2CN(CCCc3ccccc3)C[C@H]2N1Cc1ccccn1`, the “% Inhibition” value is on record as -16% and the Z score is listed as 1.43.
Turning to `CN(C)C1(CC2CC2)CCN(Cc2cccc(C#N)c2)CC1`, the “% Inhibition” value is on record as -3% and the Z score is listed as 0.54.
For `CCc1noc(CCNC(=O)Nc2cc(C)nn2C2CCCCC2)n1` the same measures were -3% and 0.5.
Consider `Cc1nc(C(F)(F)F)c(CN(C)C[C@H]2CCOC2)s1`, for which the “% Inhibition” value was determined as -8% and the Z score is 1.25.
The corresponding values for `Cc1ccc(N2C(=O)c3ccccc3[C@@H]2c2c[nH]c3ccccc23)cc1` are 63% and -5.25.
As for `CS(=O)(=O)N1C[C@H]2CC[C@@H](C1)N(CC(=O)N1CCc3ccccc31)C2`, the “% Inhibition” value is -9% and the Z score is on record as 1.92.
Regarding `N#Cc1nc2c(S(=O)(=O)c3ccccc3)c(N)n(Cc3ccc(Cl)cc3)c2nc1C#N`, the “% Inhibition” value is given as -16% and the Z score was found to be 2.57.
As for `Cn1nccc1CNC(CO)CC(O)C(C)(C)C` (stereo not given), the “% Inhibition” value is on record as -3% and the Z score is given as 0.38.
With `COc1ccc(Nc2nnc(-c3ccc(NC(=O)C(=O)NCCCn4ccnc4)cc3)s2)cc1`, the “% Inhibition” value turned out to be 66% and the Z score is recorded as -7.06.
In the case of `O=C(Nc1ccc(-c2onc3c2CCCC3)cc1)c1c(Cl)cc(Cl)cc1Cl`, the “% Inhibition” value is -2% and the Z score is listed as 0.3.
The corresponding values for `CO[C@H]1COCC[C@@H]1NC(=O)c1ccc(C#CC(C)(C)O)o1` are 1% and -0.19.
For the compound `CCCCc1ccc(NCc2c[nH]c3ccccc23)cc1`, the “% Inhibition” value is 1% and the Z score came out at -0.17.
Take `O=C(Nc1cccnc1)c1ccc(-c2ccc(Cl)c(Cl)c2)o1`: the “% Inhibition” value stood at 64% and the Z score is -16.5.
On to `CC(C)c1cccc(Nc2nc3ccncc3n(C(C)C)c2=O)c1`, for which the “% Inhibition” value was 91% and the Z score came to -8.7.
For `CC1(N2CCOCC2)CCN(c2ncc(C(F)(F)F)s2)CC1` the same measures were -5% and 0.84.
Turning to `Fc1ccc(N2CCN(c3nn4cnnc4c4ccccc34)CC2)cc1`, the “% Inhibition” value is reported as -10% and the Z score stood at 1.31.
In the case of `CNC(=O)CCCN(C)c1ccnc2cc(Br)cnc12`, the “% Inhibition” value is reported as -9% and the Z score came to 1.06.
On to `O=C1c2ccc(O)cc2C(=O)N1c1ccc(N(c2ccccc2)c2ccc(N3C(=O)c4ccc(O)cc4C3=O)cc2)cc1`, for which the “% Inhibition” value is on record as 8% and the Z score is -1.03.
For `CCCN(C(=O)Nc1cc(Cl)ccc1OC)c1nc(-c2ccc(C3CCCCC3)cc2)cs1` the same measures were -14% and 2.04.
In the case of `CC(=O)N1CCN(C(=O)NCc2cc(F)ccc2C)C[C@@H](O)C1`, the “% Inhibition” value is recorded as -9% and the Z score is recorded as 0.8.
